This is one part of a sample in which the strongest signals are shown more often than they occur.
Tests used:
Assay in all cases: glycan array binding signal (z-score within array); higher = stronger binding
Conditions in all cases: glycan notation: IUPAC condensed, linker removed; mutation: R82H, R255H
[1] = target: Gal(b1-4)GlcNAc(b1-3)Gal(b1-4)GlcNAc(b1-3)[Gal(b1-4)GlcNAc(b1-3)Gal(b1-4)GlcNAc(b1-6)]GalNAc
Summary of the method: (§1)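 Arrays were curated from the Consortium for Functional Glycomics database, 3228 in total, and kept only where the protein sequence was available. Binding is expressed as a within-array Z-score. This score was averaged across arrays of the same protein sequence at different concentrations or buffers and across linkers, and negative values can be read as non-binding.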

Gal4S(b1-4)GlcNAc = target: Gal4S(b1-4)GlcNAc
Summary of the method: as §1

Gal6S(b1-3)GlcNAc6S = target: Gal6S(b1-3)GlcNAc6S
Summary of the method: as §1

[2] = target: GalNAc(a1-3)GalNAc(b1-3)Gal(a1-4)Gal(b1-4)Glc
Summary of the method: as §1

GalNAc(b1-3)GalNAc = target: GalNAc(b1-3)GalNAc
Summary of the method: as §1

GalNAc(b1-4)GlcNAc = target: GalNAc(b1-4)GlcNAc
Summary of the method: as §1

[3] = target: GalNAc(b1-4)GlcNAc(b1-3)GalNAc(b1-4)GlcNAc
Summary of the method: as §1

[4] = target: GlcA3S(b1-3)Gal(b1-4)GlcNAc(b1-3)Gal(b1-4)Glc
Summary of the method: as §1

[5] = target: GlcNAc(b1-2)Man(a1-3)[GlcNAc(b1-4)][GlcNAc(b1-2)Man(a1-6)]Man(b1-4)GlcNAc(b1-4)[Fuc(a1-6)]GlcNAc
Summary of the method: as §1

[6] = target: GlcNAc(b1-3)Gal(b1-4)GlcNAc(b1-3)Gal(b1-4)GlcNAc(b1-2)[GlcNAc(b1-3)Gal(b1-4)GlcNAc(b1-3)Gal(b1-4)GlcNAc(b1-6)]Man(a1-6)[GlcNAc(b1-3)Gal(b1-4)GlcNAc(b1-3)Gal(b1-4)GlcNAc(b1-2)Man(a1-3)]Man(b1-4)GlcNAc(b1-4)[Fuc(a1-6)]GlcNAc
Summary of the method: as §1

[7] = target: GlcNAc(b1-3)Gal(b1-4)GlcNAc(b1-3)Gal(b1-4)GlcNAc(b1-3)Gal(b1-4)GlcNAc(b1-2)Man(a1-3)[GlcNAc(b1-3)Gal(b1-4)GlcNAc(b1-3)Gal(b1-4)GlcNAc(b1-3)Gal(b1-4)GlcNAc(b1-2)Man(a1-6)]Man(b1-4)GlcNAc(b1-4)GlcNAc
Summary of the method: as §1

[8] = target: GlcNAc(b1-3)Gal(b1-4)GlcNAc(b1-3)Gal(b1-4)GlcNAc(b1-3)Gal(b1-4)GlcNAc(b1-2)[GlcNAc(b1-3)Gal(b1-4)GlcNAc(b1-3)Gal(b1-4)GlcNAc(b1-3)Gal(b1-4)GlcNAc(b1-6)]Man(a1-6)[GlcNAc(b1-3)Gal(b1-4)GlcNAc(b1-3)Gal(b1-4)GlcNAc(b1-3)Gal(b1-4)GlcNAc(b1-2)Man(a1-3)]Man(b1-4)GlcNAc(b1-4)[Fuc(a1-6)]GlcNAc
Summary of the method: as §1

[9] = target: GlcNAc(b1-3)Gal(b1-4)GlcNAc(b1-3)Gal(b1-4)GlcNAc(b1-3)Gal(b1-4)GlcNAc(b1-3)Gal(b1-4)GlcNAc(b1-2)Man(a1-3)[GlcNAc(b1-3)Gal(b1-4)GlcNAc(b1-3)Gal(b1-4)GlcNAc(b1-3)Gal(b1-4)GlcNAc(b1-3)Gal(b1-4)GlcNAc(b1-2)Man(a1-6)]Man(b1-4)GlcNAc(b1-4)GlcNAc
Summary of the method: as §1

[10] = target: GlcNAc(b1-3)Gal(b1-4)GlcNAc(b1-3)Gal(b1-4)GlcNAc(b1-3)Gal(b1-4)GlcNAc(b1-3)Gal(b1-4)GlcNAc(b1-2)Man(a1-3)[GlcNAc(b1-3)Gal(b1-4)GlcNAc(b1-3)Gal(b1-4)GlcNAc(b1-3)Gal(b1-4)GlcNAc(b1-3)Gal(b1-4)GlcNAc(b1-2)Man(a1-6)]Man(b1-4)GlcNAc(b1-4)[Fuc(a1-6)]GlcNAc
Summary of the method: as §1

[11] = target: GlcNAc(b1-3)Gal(b1-4)GlcNAc(b1-3)Gal(b1-4)GlcNAc(b1-3)Gal(b1-4)GlcNAc(b1-3)Gal(b1-4)GlcNAc(b1-2)[GlcNAc(b1-3)Gal(b1-4)GlcNAc(b1-3)Gal(b1-4)GlcNAc(b1-3)Gal(b1-4)GlcNAc(b1-3)Gal(b1-4)GlcNAc(b1-6)]Man(a1-6)[GlcNAc(b1-3)Gal(b1-4)GlcNAc(b1-3)Gal(b1-4)GlcNAc(b1-3)Gal(b1-4)GlcNAc(b1-3)Gal(b1-4)GlcNAc(b1-2)Man(a1-3)]Man(b1-4)GlcNAc(b1-4)[Fuc(a1-6)]GlcNAc
Summary of the method: as §1

[12] = target: GlcNAc(b1-3)Gal(b1-4)GlcNAc(b1-6)[Gal(b1-3)]GalNAc
Summary of the method: as §1

[13] = target: GlcNAc(b1-4)GlcNAc(b1-4)GlcNAc
Summary of the method: as §1

[14] = target: Man(a1-2)Man(a1-6)[Man(a1-3)]Man(a1-6)[Man(a1-2)Man(a1-2)Man(a1-3)]Man
Summary of the method: as §1

Man(a1-3)[Man(a1-6)]Man = target: Man(a1-3)[Man(a1-6)]Man
Summary of the method: as §1

[15] = target: Man(a1-3)[Man(a1-6)]Man(a1-6)[Man(a1-2)Man(a1-3)]Man(b1-4)GlcNAc(b1-4)GlcNAc
Summary of the method: as §1

Neu5Ac(a2-3)Gal = target: Neu5Ac(a2-3)Gal
Summary of the method: as §1

[16] = target: Neu5Ac(a2-3)Gal(b1-3)GlcNAc
Summary of the method: as §1

[17] = target: Neu5Ac(a2-3)Gal(b1-3)GlcNAc(b1-2)Man(a1-3)[Neu5Ac(a2-3)Gal(b1-3)GlcNAc(b1-2)Man(a1-6)]Man(b1-4)GlcNAc(b1-4)GlcNAc
Summary of the method: as §1

[18] = target: Neu5Ac(a2-3)Gal(b1-4)GlcNAc(b1-3)Gal(b1-4)GlcNAc(b1-3)Gal(b1-4)GlcNAc
Summary of the method: as §1

[19] = target: Neu5Ac(a2-3)Gal(b1-4)GlcNAc(b1-3)Gal(b1-4)GlcNAc(b1-3)[Neu5Ac(a2-3)Gal(b1-4)GlcNAc(b1-3)Gal(b1-4)GlcNAc(b1-6)]GalNAc
Summary of the method: as §1

[20] = target: Neu5Ac(a2-6)Gal(b1-4)GlcNAc(b1-3)GalNAc
Summary of the method: as §1

[21] = target: Neu5Ac(a2-6)Gal(b1-4)GlcNAc6S
Summary of the method: as §1

[22] = target: Neu5Ac(a2-8)Neu5Ac(a2-3)[GalNAc(b1-4)]Gal(b1-4)Glc
Summary of the method: as §1

B1: Gal 8 (Mus musculus), Q9JL15 (protein)
chain: MGGSHHHHHHGMASMLSLNNLQNIIYNPIIPYVGTITEQLKPGSLIVIRGHVPKDSERFQVDFQLGNSLKPRADVAFHFNPHFKRSSCIVCNTLTQEKWGWEEITYDMPFRKEKSFEIVFMVLKNKFQVAVNGRHVLLYAHRISPEQIDTVGIYGKVNIHSIGFRFSSASALPHTLGDLQSMETSALGLTQINRENIQKPGKLQLSLPFEARLNASMGPGRTVVIKGEVNTNARSFNVDLVAGKTRDIALHLNPHLNVKAFVRNSFLQDAWGEEERNITCFPFSSGMYFEMIIYCDVREFKVAINGVHSLEYKHRFKDLSSIDTLSVDGDIRLLDVRSW
glycan array binding signal (z-score) [1]: 0.053
glycan array binding signal (z-score) (Gal4S(b1-4)GlcNAc): -0.22
glycan array binding signal (z-score) (Gal6S(b1-3)GlcNAc6S): -0.186
glycan array binding signal (z-score) [2]: -0.214
glycan array binding signal (z-score) (GalNAc(b1-3)GalNAc): -0.259
glycan array binding signal (z-score) (GalNAc(b1-4)GlcNAc): -0.245
glycan array binding signal (z-score) [3]: -0.271
glycan array binding signal (z-score) [4]: -0.198
glycan array binding signal (z-score) [5]: -0.278
glycan array binding signal (z-score) [6]: 5.44
glycan array binding signal (z-score) [7]: 4.25
glycan array binding signal (z-score) [8]: 4.84
glycan array binding signal (z-score) [9]: 7.01
glycan array binding signal (z-score) [10]: 6.24
glycan array binding signal (z-score) [11]: 6.71
glycan array binding signal (z-score) [12]: -0.251
glycan array binding signal (z-score) [13]: -0.255
glycan array binding signal (z-score) [14]: -0.276
glycan array binding signal (z-score) (Man(a1-3)[Man(a1-6)]Man): -0.24
glycan array binding signal (z-score) [15]: -0.246
glycan array binding signal (z-score) (Neu5Ac(a2-3)Gal): -0.259
glycan array binding signal (z-score) [16]: -0.217
glycan array binding signal (z-score) [17]: 0.022
glycan array binding signal (z-score) [18]: -0.148
glycan array binding signal (z-score) [19]: -0.255
glycan array binding signal (z-score) [20]: -0.062
glycan array binding signal (z-score) [21]: -0.2
glycan array binding signal (z-score) [22]: -0.268

From the supplement of paper PMC8728848
